PubChem BioAssay
Active and inactive are the calls of the source.

Assay: osmotic lysis modulators in infected erythrocytes, primary screen, PSAC antagonist project, cell-based, P. falciparum Indochina, OD700, 3 h (AID 1156)
Settings: higher = more signal, called active from +8 up or from −8 down

z-score, inactive:
O=C(NCCN1CCOCC1)[C@@H]1c2ccccc2C(=O)N(Cc2ccccc2Cl)[C@H]1c1ccc(CO)cc1 0.297
COC(=O)[C@@]1(Cc2ccc(F)cc2)[C@H]2c3cc(C(=O)N4CCCC4)n(Cc4ccc(C)c(F)c4F)c3C[C@H]2CN1C(=O)c1ccccc1 0.598
CCCCC(CC)C(O)C1C=CC2C(=O)N(c3ccccc3)C(=O)C2N1Nc1ccccc1F (stereo not drawn) -0.42
[N-]=[N+]=Nc1ccccc1C[C@]1(C(=O)O)COC(c2ccc(OCCCO)cc2)=N1 4.11
CC(=O)NCCCC[C@@H]1NC(=O)[C@@H]2C[C@H](C(=O)NCCCCCN)[C@H](c3cccc(OCCO)c3)N2C1=O 1.98
COc1ccc(C#Cc2ccc3c(c2)[C@]2(C(=O)N3)[C@H](c3ccc(OCCO)cc3)N3[C@H](c4ccccc4)[C@H](c4ccccc4)OC(=O)[C@H]3[C@@H]2C(=O)NC[C@H](O)c2ccccc2)cc1 -0.403
CC(C)NC(=O)[C@@]1(C)c2ccccc2C(=O)N(Cc2ccc(OC(F)(F)F)cc2)[C@H]1c1ccc(CO)cc1 1.89
CCCC[C@@H](O)C1=C(COC)C[C@H]2C(=O)N(Cc3ccccc3)C(=O)[C@H]2[C@H]1CO -0.157
